FMDV antiviral: antivirals against foot and mouth disease virus; AID 1159524; Potency, µM (highest dose often 57.9 µM), hits mostly inhibitors; hit rate 1.2% among 410,000; FMDV antiviral cell-based qHTS; calls by dose curve; tested in HEK293T cells; further: read-out not given here; nearly all actives have a fitted effect of over 45% in size
MARV entry inh: blocks Marburg virus binding to or entry into cells. AID 540276. Potency, µM (top dose mostly 37.8 µM), most hits filed as inhibitors. hit rate 1.8% among 300,000. Marburg virus pseudotyped entry inhibition, cell reporter; calls by dose curve; tested in HEK293 cells
HCMV antiviral: human cytomegalovirus inhibition. activity change, negative = inhibition, % at 57.5 µM. hit rate 4.5% among 410,000. HFF cells, HCMV-luciferase reporter, 72 h; stronger effect = lower value. AID 1259415; in the data active means activity change below about -60%; inconclusive means no clear call, values can overlap the other calls; inactive means above about -39%
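Steps: HFFs plated, 16 h 37C; compounds added; HCMV-luciferase added to MOI 1 PFU/cell; 72 h 37C; OneGlo reagent, 5 min room temperature; luminescence read, normalized to controls.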
HCV inhibitor: HCV inhibition | Huh7.5.1 HCVcc-Cre infection, luciferase reporter, 44 h | Potency, µM (titrated, usually from 41.8 µM), hits mostly inhibitors | hit rate 3.4% among 340,000; active means well fitted inhibition curve with a large enough effect; inconclusive means small, poorly fitted or top-dose-only effect, or another doubt; inactive means no such curve, though single readings can be large or run the other way
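Cells (1,000/well) were plated 4 h before compound, then infected with HCVcc-Cre virus (~0.5 moi). After 44 h further culture, infection was read as luciferase luminescence following a 15 min substrate incubation at room temperature.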
LASV entry inh: Lassa virus entry inhibition | Lassa virus pseudotype entry inhibition, cell reporter | Potency, µM (series often up to 37.9 µM), most hits filed as inhibitors | hit rate 1.2% among 300,000 | AID 540256; calls by dose curve; tested in HEK293 cells; further: nearly all actives have a fitted effect of over 50% in size
SARS PLpro yeast: inhibitors of SARS-CoV papain-like protease in yeast; hit rate 0.19% among 330,000; AID 485353; S. cerevisiae expressing SARS-CoV PLpro, growth rescue; Potency, µM (titrated, usually from 32.9 µM), usual class: activators; calls by dose curve; further: nearly all actives have a fitted effect of over 55% in size
Of the large screens only hits and unclear results are named; the others gave an inactive call; ! = not confirmed by another sample. Shown are actives, neighbours in structure and some others; about 8% of the full set was active somewhere.

COc1ccc(NS(=O)(=O)c2ccc3c(c2)N(C(C)=O)CC(C)S3)c(OC)c1 (centres undefined)	HCMV antiviral -85.1, HCV inhibitor 11.2µM (no result: MARV entry inh, LASV entry inh)
CCOc1ccc(Nc2oc(-c3ccco3)nc2C#N)cc1	none
C/C(=N\NC(=O)c1cc(C)nc2ccccc12)c1ccccn1	HCMV antiviral -114, HCV inhibitor 2.8µM (no result: MARV entry inh, LASV entry inh)
COc1ccc2oc(C(=O)OCC(=O)NC(=O)c3ccccc3)c(C)c2c1	HCMV antiviral inconclusive
CC(C)Nc1ncnc2ccc(Br)cc12	FMDV antiviral inconclusive, MARV entry inh inconclusive, HCMV antiviral -96, HCV inhibitor inconclusive, LASV entry inh inconclusive
CN(N=O)c1ccc(O)c(O)c1	MARV entry inh 17.7µM, LASV entry inh inconclusive (no result: FMDV antiviral, HCMV antiviral, HCV inhibitor, SARS PLpro yeast)
CCOC(=O)c1sc2nc(C)nc(N3CCCCC3C)c2c1C (centres undefined)	MARV entry inh inconclusive, HCMV antiviral -73
COC(=O)c1ccn(-c2nc(-c3ccc(Cl)cc3)cc(C(F)(F)F)n2)n1	FMDV antiviral inconclusive (no result: HCV inhibitor, SARS PLpro yeast)
C/C=C1/C(=O)C[C@@H]2[C@H]3CCC4=CC(=O)CC[C@]4(C)[C@@H]3CC[C@]12C	none (no result: MARV entry inh, HCMV antiviral, HCV inhibitor, LASV entry inh, SARS PLpro yeast)
COc1ccc(CNS(=O)(=O)c2ccc3c(c2)N(C(C)=O)CC(C)S3)cc1 (centres undefined)	FMDV antiviral inconclusive, MARV entry inh inconclusive, HCMV antiviral -91.2, HCV inhibitor inconclusive, LASV entry inh inconclusive
Cc1[nH]ccc2cc3nc4ccccc4c3cc12	HCMV antiviral -72.4 (no result: MARV entry inh, HCV inhibitor, LASV entry inh, SARS PLpro yeast)
O=C(CNC(=O)c1ccccc1)N/N=C/c1ccc([N+](=O)[O-])o1	HCMV antiviral -80, HCV inhibitor inconclusive
CCOc1cc(N2CCOCC2)c(OCC)cc1NC(=O)Cc1cccc(OC)c1	LASV entry inh inconclusive
COc1cc2nc(NC(=O)c3ccc(S(=O)(=O)N4CCCC4)cc3)sc2cc1OC	HCMV antiviral -62.9 (no result: MARV entry inh, HCV inhibitor, SARS PLpro yeast)
CN(c1ccc2c(-c3ccccn3)noc2n1)c1ccc(F)cc1F	none (no result: FMDV antiviral, MARV entry inh, HCV inhibitor, LASV entry inh, SARS PLpro yeast)
Cc1sc2ncnc(NCC(O)c3ccccc3)c2c1C (centres undefined)	MARV entry inh inconclusive, HCMV antiviral -74, HCV inhibitor 11µM, LASV entry inh inconclusive
Cc1cccc(C)c1NS(=O)(=O)c1ccc(NC(=O)c2ccc(Cl)c([N+](=O)[O-])c2)cc1	HCMV antiviral -66, HCV inhibitor 7.1µM
COCCCNC(=O)c1c(NC(=O)Cc2coc3c(C)c(C)ccc23)sc2c1CCCC2	MARV entry inh inconclusive, LASV entry inh inconclusive (no result: HCV inhibitor, SARS PLpro yeast)
COc1ccc(C)cc1NC(=O)c1c(C(=O)Nc2cccc(C)c2C)sc2nc(C)cc(=O)n12	MARV entry inh inconclusive (no result: HCV inhibitor, SARS PLpro yeast)
Cc1ccc(Cl)cc1N1CCN(c2ncnc3onc(C)c23)CC1	FMDV antiviral inconclusive, LASV entry inh inconclusive (no result: MARV entry inh, HCV inhibitor, SARS PLpro yeast)
COc1ccc(NC(=O)c2ccco2)cc1NC(=O)COc1cc(C)ccc1C(C)C	FMDV antiviral inconclusive, HCMV antiviral -79 (no result: HCV inhibitor, SARS PLpro yeast)
Cc1ccccc1OCC(=O)Nc1cccc(C(=O)O)c1	FMDV antiviral 4µM, MARV entry inh inconclusive, LASV entry inh 0.89µM
COC(=O)[C@@]1(Cc2ccc(F)cc2)[C@H]2c3cc(C(=O)N4CCCC4)n(Cc4ccccc4)c3C[C@H]2CN1C(=O)c1ccccc1	FMDV antiviral inconclusive (no result: MARV entry inh, HCV inhibitor, LASV entry inh, SARS PLpro yeast)
O=C(NCc1ccc(OC(F)(F)F)cc1)c1cc(-c2ccccc2)nn1CC1CC(c2cccnc2)=NO1 (centres undefined)	HCMV antiviral -67, HCV inhibitor inconclusive (no result: MARV entry inh, LASV entry inh, SARS PLpro yeast)
Cc1ccc(C(=O)N/N=C\c2cc3c(cc2Br)OCO3)s1	MARV entry inh inconclusive, LASV entry inh 11µM
Cc1ccc(OCC(O)Cn2c3ccccc3c3ccccc32)cc1 (centres undefined)	HCV inhibitor inconclusive, LASV entry inh inconclusive (no result: FMDV antiviral)
Cc1ccc(/C=C2/NC(=O)N(c3ccccc3)C2=O)o1	HCMV antiviral inconclusive
O=S(=O)(Nc1ccc(F)cc1F)c1ccc(Br)s1	LASV entry inh inconclusive (no result: HCV inhibitor, SARS PLpro yeast)
c1ccc(CCNc2c3c(nc4ncnn24)CCC3)cc1	FMDV antiviral inconclusive (no result: HCV inhibitor)
C[C@@H](C(=O)NC1CCN(Cc2ccccc2)CC1)N1C(=O)N2CCc3c([nH]c4ccccc34)[C@@]2(C)C1=O	FMDV antiviral inconclusive, HCV inhibitor 7.94µM (no result: MARV entry inh, LASV entry inh)
O=C(c1cnn2c1NC(c1ccc(Br)cc1)CC2C(F)(F)F)N1CCN(C23CC4CC(CC(C4)C2)C3)CC1 (centres undefined)	FMDV antiviral inconclusive, MARV entry inh 16µM
COc1ccc(N2CCN(c3ncnc4c3cnn4C)CC2)cc1	FMDV antiviral inconclusive, HCMV antiviral -61.0 (no result: MARV entry inh, HCV inhibitor, SARS PLpro yeast)
Cc1ccc(C)c(CN2C(=O)CSc3ccc(C(=O)NCc4ccc(F)cc4)cc32)c1	none (no result: HCV inhibitor, SARS PLpro yeast)
Cc1cnc(C(=O)Nc2ccc(C)c(S(=O)(=O)N3CCCCC3)c2)cn1	MARV entry inh inconclusive
COc1cc(NC(=O)c2ccccn2)cc(OC)c1OC	LASV entry inh inconclusive
Cc1ccc(C)c(CN2CCCN(CC(=O)Nc3ccc(C)c(C)c3)S2(=O)=O)c1	none (no result: MARV entry inh, HCV inhibitor, SARS PLpro yeast)
CCOC(=O)c1cnc2ccc(C)cc2c1Nc1ccc(N(CC)CC)cc1	MARV entry inh inconclusive, HCMV antiviral -106, LASV entry inh inconclusive (no result: HCV inhibitor, SARS PLpro yeast)
O=C(Nc1ccc(F)cc1)Nc1nnc(SCC(=O)N2CCCCC2)s1	HCMV antiviral -75 (no result: MARV entry inh, HCV inhibitor, SARS PLpro yeast)
CN(c1ccc(OCC(=O)OCC(=O)Nc2ccc(F)cc2)cc1)S(=O)(=O)c1ccc(Cl)cc1	none
Cc1c(C(=O)O)sc2ncnc(N3CCCCC3C)c12 (centres undefined)	LASV entry inh inconclusive
Cc1ccc(CN(Cc2ccco2)C(=O)COc2ccc(C)c(C)c2)cc1	MARV entry inh inconclusive, LASV entry inh inconclusive (no result: HCV inhibitor, SARS PLpro yeast)
O=C(Nc1cccc(C(F)(F)F)c1)Nc1ccc(N2CCCC2)c(S(=O)(=O)Nc2ccccc2Cl)c1	MARV entry inh 2.5µM, HCMV antiviral -100, HCV inhibitor 2.2µM, LASV entry inh 4µM
O=C(NC(=S)N1CCCC(C(F)(F)F)C1)c1ccc(F)cc1 (centres undefined)	HCMV antiviral -66
COc1cc(OC)c(NC(=O)Cn2cccc2)cc1Cl	MARV entry inh inconclusive
CCOC(=O)N1CCN(c2c(NCCc3ccccc3)c(=O)c2=O)CC1	none (no result: MARV entry inh, LASV entry inh)
